Results taken from PubChem BioAssay AID2315 (National Center for Advancing Translational Sciences (NCATS), 2010).
The whole screen tested about 290,000 compounds, of which about 27,000 (9.3%) were called active. No stated cut-off is given here; in the data, active means inhibition mostly above about 28% (no sharp cut-off); inactive means mostly below about 43%. The full list was thinned out, with actives kept by preference.

Test: A qHTS for Small Molecule Inhibitors of Shiga Toxin; further: 0% is about no effect
Settings: Vero cells, Shiga toxin protein synthesis inhibition reporter; at 38.7 µM, hits give high values

| Structure (SMILES) | inhibition |
| --- | --- |
| COc1cc(NC(=O)C2CCN(c3cnccn3)CC2)cc(OC)c1 | -1.63% (inactive) |
| O=C(Nc1nnc(C2CC2)s1)c1ccccn1 | 109% (active) |
| Cc1ccc(-c2noc(-c3ccccc3C(=O)NCC3CCCO3)n2)cc1 (stereo not given) | 48.4% (active) |
| Cc1ccc(S(=O)(=O)CC(=O)NC(C)c2ccccc2)cc1 (stereo not given) | -1.44% (inactive) |
| O=C(Cn1cc(C(=O)c2cccs2)c2ccccc21)NCc1cccs1 | 16.3% (active) |
| Oc1ccc(C2Nc3cccc4cccc(c34)N2)cc1 | -4.55% (inactive) |
| COc1ccc(OC)c(/C(C)=N\NC(=O)c2cc3cc(Cl)ccc3n2C)c1 | -10.1% (inactive) |
| CCOC12CC(C)(C)CC(C)(CC3=C1C(=O)CC(C)(C)C3)C2 (stereo not given) | -2.06% (inactive) |
| CCOc1ccc(N(CC(=O)Nc2ccccc2F)S(=O)(=O)c2c(C)[nH]c(=O)[nH]c2=O)cc1 | -4.99% (inactive) |
| COc1ccc(N2CCN(C(=O)CCc3nc(-c4ccc(C)cc4)no3)CC2)cc1 | -8.71% (inactive) |
| Cc1ccccc1N1CCN(CCCN2C(=O)C3CCCCN3C2=O)CC1 (stereo not given) | -5.61% (inactive) |
| O=C(O)c1ccccc1-c1ccccc1C(=O)Nc1nccs1 | 16.1% (inactive) |
| CC1CCCCN1C(=S)NCc1ccccc1 (stereo not given) | -6.29% (inactive) |
| OC(COc1ccc(F)cc1Cl)CN1CCc2ccccc2C1 (stereo not given) | 16.9% (inactive) |
| O=C(O)C1CC=CC2CCN(C3CCCCC3)C(=O)C21 (stereo not given) | -9.66% (inactive) |
| O=C(COC(=O)c1ccc(Cl)nc1)NCc1cccs1 | -3.54% (inactive) |
| O=[N+]([O-])c1ccc2oc(-c3cccc(O)c3)nc2c1 | 47.7% (active) |
| Cc1cccc(C(=O)N2CCCN(C(=O)c3cccc(C)c3)CC2)c1 | 19.1% (inactive) |
| COC(=O)/C(C#N)=C/c1occc1C | -2.66% (inactive) |
| Cc1ccc(C(C(=O)NC2CCCC2)N(Cc2ccco2)C(=O)CCC(=O)Nc2ccccn2)cc1 (stereo not given) | -14.7% (inactive) |
| COc1ccc(N(CC(=O)NCCSCc2cccc(Cl)c2)S(C)(=O)=O)cc1 | -2.69% (inactive) |
| CC(=O)Nc1ccc(NC(=O)COc2ccccc2C(=O)Nc2cccc(Cl)c2Cl)cc1 | 12.3% (inactive) |
| CCCCCc1ccc(-c2ccc(C(=O)O)cc2)nc1 | 71.9% (active) |
| CSc1nc(O)c(Cc2ccccc2)c(=O)[nH]1 | 13.7% (inactive) |
| COc1ccc(C(=O)/C=C/c2cccnc2)c(OC)c1 | 0.985% (inactive) |
